Source: PubChem BioAssay
A selection: hits, their analogues and other compounds. The true share with any hit is near 6.8%.
NADH coupling – blocks coupling enzymes of NAD/NADH assays; coupled PK/LDH NADH assays, four targets; IC50, µM (top dose mostly 10 µM), without a hit: at the highest dose inhibition; 65,000 compounds, 0.02% hits; AID 774;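 active = single-dose screening hits from any of four coupled enzyme assays that gave an IC50 when retested across doses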;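 note: the DPM-DC format reads NADH fluorescence rather than 340 nm absorbance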
Abs 340nm – compounds absorbing at 340 nm. compound absorbance at 340 nm, fold over control. fold change at 10 µM. 65,000 tested, under 10 active. AID 708;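 active = at 10 µM dose, initial 340 nm absorbance at least 2 fold that of control wells; inactive = change under 2 fold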;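 note: initial absorbance extrapolated from kinetic A340 decline of NADH oxidation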
Fluor 339 460 – intrinsic fluorescence of library compounds, ex339/em460 – biochemical, MLSMR library, data from DPM-DC assay, artefact control, profiling panel | compound autofluorescence, ex339/em460 nm, NADH buffer; hits give high values; 1 = no-compound wells, NADH background | fluorescence fold increase at 10 µM | 65,000 compounds, 5.5% hits;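 active = at 10 µM, mean starting fluorescence two-fold or more over control wells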;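 note: signal is the first read of a kinetic run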
MK inhibit – S. pneumoniae mevalonate kinase inhibition. 65,000 compounds, 0.48% hits. purified MK, PK/LDH-coupled NADH absorbance 340 nm. inhibition, % at 10 µM. AID 555;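 active = ranked among the strongest by inhibition in the single 10 µM screen, a fixed top-ranked set picked for dose follow-up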
DPM-DC inhibit – blocks S. pneumoniae diphosphomevalonate decarboxylase | purified DPM-DC, PK/LDH coupled NADH fluorescence | calls only at 10 µM | 65,000 compounds, 0.49% hits | AID 556;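 active = the 320 compounds with the highest percent inhibition in the single-dose primary screen, excluding strongly autofluorescent ones, cut at about 32% in these data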;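 note: kinetic rate of NADH fluorescence loss reporting ADP formed by the decarboxylase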
Spn PMK inh – S. pneumoniae PMK inhibition; inhibition, % at 10 µM; 65,000 compounds, 0.49% hits; purified PMK, PK/LDH-coupled NADH absorbance 340 nm; AID 539;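 active = top-ranked compounds by inhibition in the single 10 µM screen, taking a fixed number of the strongest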;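 note: 0% = full reaction with DMSO carrier and 100% = background rate without enzyme reaction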
An asterisk follows results filed as active; i = inactive; . = not tested or not shown; + = active, no number; ! = not confirmed by another sample.

SMILES	NADH coupling	Abs 340nm	Fluor 339 460	MK inhibit	DPM-DC inhibit	Spn PMK inh
CCOC(=O)c1cn(CC)c2cc(N3CCCCC3)c(F)cc2c1=O	13%	1.1	2	4	i	16
CCOC(=O)c1cc2nc(Nc3ccc(OC)cc3)sc2s1	15%	1.1	2	0	+	5
Nc1cc(N)cc(-c2nc3ccccc3[nH]2)c1	17%	1	2.2*	7	+	10
O=C(Nc1nc(-c2cccs2)cs1)c1cccc(S(=O)(=O)N2CCCCC2)c1	2%	0.98	1.2	0	i	10
CC(=O)Nn1cc2c(c1-c1ccccc1)c(=O)n(C)c(=O)n2C	7%	1	1.7	1	i	7
Cc1nnc(SCC(=O)Nc2nsc(-c3ccccc3)n2)s1	17%	1.1	1.1	14	i	38*
N#Cc1cc2c(nc1SCc1cccnc1)CCCCC2	3%	1.1	1.1	8	i	0
COc1cccc(OCc2nnc(SCC(=O)OCc3ccccc3)o2)c1	2%	1	1.1	11	i	12
CCOC(=O)c1c(SC)nc(SC)c2c1CCC2	4%	1	1.1	0	i	11
COc1ccc(N2C(=O)CSC23CCCCC3)cc1	6%	1	1.1	10	i	4
CCCn1nc(NC(=O)c2cccs2)c2cc3cc(OC)ccc3nc21	4%	1	2*	10	.	16
C=CCNC(=O)NC(=S)c1ccccc1	1%	1.1	1.1	2	i	2
CCCCn1cnc2c(c1=O)c1nc3ccccc3nc1n2Cc1ccc2c(c1)OCO2	1%	1	2.3*	2	.	0
O=C1c2ccccc2NC(c2ccccc2)N1Cc1ccco1 (centres undefined)	5%	1	2.2*	8	.	1
COc1ccc(CCN2CC(O)=C(c3nc4ccccc4c(=O)[nH]3)C2=N)cc1OC	4%	1	2.3*	9	.	10
Fc1cccc2sc(N3CCOCC3)nc12	5%	0.97	1	9	i	10
Cc1nc2ccccn2c1C(=O)c1ccccc1	4%	1.1	1.1	1	i	12
CCCCCCc1cc2cc(C(=O)NC)c(=N)oc2cc1O	6%	1	2.3*	5	.	6
Cc1ccc(C(C(=O)NCc2ccc(F)cc2)N(C(=O)c2csnn2)C2CC2)o1 (centres undefined)	8%	1	1.2	5	i	13
CNc1nnc(-c2cccc(N(C)C)c2)s1	3%	1	2.9*	4	i	0
CCOC(=O)C1CCCN(CC(=O)Nc2c(C(=O)OC)[nH]c3ccc(C)cc23)C1 (centres undefined)	12%	1.1	2.6*	12	i	12
CC(=O)Nc1ccc(NS(=O)(=O)C(F)(F)F)cc1	1%	0.99	1	0	i	6
Cc1ccc2cc3cc(C(=O)NCc4ccc5c(c4)OCO5)oc3nc2c1	2%	1.1	5.2*	2	.	1
CC(C)(C)c1ccccc1OCCCCCNCCO	32%	1	1.1	44*	i	52*
Cc1cc(C)cc(N(C(=O)c2ccc3c(c2)OCO3)C2C=CS(=O)(=O)C2)c1 (centres undefined)	3%	0.99	1.1	0	i	10
SMILES	NADH coupling	Abs 340nm	Fluor 339 460	MK inhibit	DPM-DC inhibit	Spn PMK inh
O=C(CSc1nnc(-c2ccco2)o1)NC1CC2CCC1C2 (centres undefined)	3%	1	1.2	4	i	5
CCN(C(=O)c1coc(=O)c(Br)c1)c1ccc2c(c1)OCO2	7%	1.1	3.4*	0	.	13
c1ccc(-c2oc3ncnc(NCCCn4ccnc4)c3c2-c2ccccc2)cc1	8%	1.1	3.7*	0	.	16
OC1(CN2CCOCC2)C2CN3CCN(C2)CC1(c1ccccc1)C3 (centres undefined)	12%	0.98	1.1	9	i	28*
COc1ccc(C2C(C(=O)O)CC(=O)N2C2CCCCC2)cc1 (centres undefined)	3%	1	1.1	1	i	9
CCOC(=O)c1nn(-c2ccc3c(c2)CCN3C(C)=O)cc1O	3%	1.1	2.2*	6	.	0
O=C(COc1ccccc1)NCc1nnc(SCC(=O)Nc2nccs2)n1-c1ccccc1	2%	1.1	1	0	i	7
Cc1cccc2cc(C#N)c(NCCNC(=O)NC3CCCCC3)nc12	6%	1	2.1*	6	i	12
FC(F)(F)c1ccc(N2CCOCC2)c(Nc2nc3ccccc3n3cnnc23)c1	2%	1	2.5*	4	i	2
N#Cc1nc(-c2ccccc2F)oc1N1CCCC1	6%	1.1	3.6*	3	.	9
CC(C)(C)NC(=O)CSc1n[nH]c(=O)n1-c1ccccc1	10%	1	1.1	8	i	10
O=C(c1ccccc1)C(Sc1ncn[nH]1)c1ccccc1 (centres undefined)	6%	1	1.1	12	i	7
CC(=O)NC1(C2CCCCC2=O)CCCCC1 (centres undefined)	4%	1.1	1	7	i	6
COCCCn1cnc2c(c1=O)c1nc3ccccc3nc1n2-c1ccccc1	11%	1.1	3.1*	6	i	11
COc1ccc(NC(=O)Cn2nnc(-c3ccccc3NC(=O)c3cccs3)n2)cc1	6%	1.1	3.5*	0	.	12
COC(=O)Cc1ccc2c3ccccc3n(C)c2c1	4%	1.1	1.2	8	i	0
Cc1nc(Sc2nnnn2C)c2c3c(sc2n1)CCC3	11%	1.1	2.1*	11	.	10
COc1ccccc1N(CC(N)=O)S(=O)(=O)c1ccc(C)cc1	1%	1	1	3	i	1
O=C(NCc1n[nH]c(=S)n1-c1ccccc1)c1ccco1	17%	1	1.1	41*	i	9
COc1ccc(-c2cn3cc(Cl)ccc3n2)cc1OC	3%	1.1	4.8*	0	.	5
Nc1nc(N2CCCCC2)nc2ccccc12	9%	1.1	3.9*	9	.	8
CSCCC1NC(=O)NC1=O (centres undefined)	6%	1	1.1	0	i	17
Cc1ccc(NS(=O)(=O)c2cccc(C(=O)n3ncc(C#N)c3N)c2)c(C)c1	5%	1	1.1	0	i	15
O=C(OCC#CCSc1nnc(-c2ccccc2)o1)c1cccs1	2%	0.98	0.99	6	i	0
O=S(=O)(Cc1ccccc1)N1CCC(c2nc(-c3cccs3)no2)CC1	14%	1	3.1*	5	i	13
CCc1nnc(NC(=O)CSc2nnc(-c3ccccc3NC(=O)c3ccccc3)o2)s1	5%	1.1	2.1*	8	i	8
Nn1c(COc2ccccc2)nnc1SC(F)F	5%	1	1.1	6	i	6
O=C(Nc1ccc2nn(-c3ccccc3)nc2c1)c1ccc2c(c1)OCO2	5%	1.2	2.6*	0	i	2
COc1ccc2c(c1)[nH]c1c(=O)n(CCN3CCCC3)cnc12	7%	1.1	0.91	8	i	9
Cc1cc(N2CCCC2)n2nc(C)nc2n1	4%	1	1.1	6	i	5
